Measured values: PubChem BioAssay (NCI)
Several values for one entry are separate records, joined by “and”; a condition that tells them apart may be missing. Equal values may be shown once. This is part of a sample that, as a whole, favours compounds with a hit. Of some 83,000 tested, about 20% had one in any assay.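 For each line, cells grew in 96-well plates with the test compound present at a single concentration for 48 hours.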 Unmarked numbers belong to inactive results. Activity calls are given as the source filed them. The calls were made as follows: active = growth percent below 10; inactive = the rest.

Tests used:
Assay in all cases: NCI-60 one-dose screen, 48 h (100 = growth as untreated, 0 = no growth, -100 = all killed)
Conditions in all cases: 10 µM unless noted
[1] = system: SK-MEL-2 melanoma
[2] = system: EKVX NSCLC
[3] = system: SN12C renal
[4] = system: UO-31 renal
[5] = system: TK-10 renal
[6] = system: CAKI-1 renal
[7] = system: A498 renal
[8] = system: CCRF-CEM leukemia
[9] = system: MOLT-4 leukemia
[10] = system: ACHN renal

| Compound | growth [1] | growth [2] | growth [3] | growth [4] | growth [5] | growth [6] | growth [7] | growth [8] | growth [9] | growth [10] |
| --- | --- | --- | --- | --- | --- | --- | --- | --- | --- | --- |
| Nc1ccccc1SC(CC(=O)c1ccccc1)c1cccc([N+](=O)[O-])c1 (stereo not drawn) | 113% and 81.9% | 96.5% | 87.7% and 88.8% | 71.6% and 61.5% | 131% and 113% | 70.9% and 95.2% | 91.5% and 104% | 53.3% and 34.9% | 87.6% and 55% | – |
| Nc1nc(N)c2cc(S(=O)(=O)c3ccccc3)ccc2n1 | 80.2% and 126% | 47.4% and 51.2% | 29.2% and 41.4% | 35.3% and 61.5% | 59.6% and 63.8% | 21.3% and 22.4% | 57.2% and 94.4% | 37.9% and 29.7% | – | – |
| OCc1cccc(F)c1 | 2.28% (active) | 106% | 83.6% | 75.1% | 96.5% | 34.2% | 111% | 103% | 83.5% | – |
| CCOC(=O)C1=C(C)NC(C)=C(C(=O)OCC)C1 | 109% and 110% | 109% | 94.7% and 109% | 98.9% and 90.4% | 107% and 101% | 113% and 97.6% | 112% | 86.9% and 56% | 134% and 101% | – |
| CC1CCC(=O)N1c1ccc(N)cc1 (stereo not drawn) | 99.7% | 104% | 106% | 93.7% | 94.8% | 102% | 98.4% | 107% | 105% | 104% |
| c1ccc2c[n+](Cc3ccc4ccccc4n3)ccc2c1 | 102% | 82.5% | 80% | 82.4% | 99.9% | 102% | 79.4% | 76.8% | 92.4% | – |
| O=COCCCc1ccccc1 | 101% | 98.8% | 105% | 93.2% | 92.8% | 106% | 83.2% | 108% | 113% | – |
| O=c1[nH]c(=O)c2[nH]c(=O)[nH]c2[nH]1 | 137% | 88.6% | 99.7% | 85.7% | 92.1% | 101% | 73.9% | 114% | 113% | – |
| CCc1ccc(OC(=O)CCl)cc1 | 99.9% | 98.6% | 106% | 88.6% | 101% | 101% | 88.3% | 104% | 102% | – |
| CN1C2C=CC(=O)C1C1C(=O)N(c3ccccc3)C(=O)C12 (stereo not drawn) | 46.2% | 106% | 60.2% | 53.9% | 78.9% | 28% | 106% | 50.5% | 74.4% | 63.9% |
| COc1cc(Cl)ccc1C | 30.3% | 109% | 72.7% | 67.1% | 90.5% | 54.7% | 110% | 91.9% | 81.7% | – |
| Cn1c(N)c(N=O)c(=O)n(C)c1=O | – | 97.4% and 95.9% | 109% and 93.8% | 82% and 92.5% | 120% and 92.8% | 102% | 99% and 78% | 106% and 116% | – | 109% |
| Nc1ccc(O)c(C(=O)O)c1 | – | 101% and 99.5% and 106% | 82% and 103% and 98.7% | 101% and 92% and 67.8% | 133% and 110% and 98.8% | 107% and 102% and 99.8% | 108% and 88% | 106% | – | 99.3% and 108% and 82.8% |
| O=C(O)COc1ccccc1F | – | 111% | 98.3% | 103% | 109% | 93.2% | 102% | 92.3% | 95.3% | 108% |
| CC(=O)/C(N=Nc1ccc(S(=O)(=O)c2ccc(N=N/C(C(C)=O)=C(/C)O)cc2)cc1)=C(\C)O | – | 116% | 110% | 83.5% | 108% | 100% | 100% | 85.9% | – | 104% |
| CC(=O)Oc1cc(C(C)C)c(OCCN(C)C)cc1C | – | 107% | 96.7% and 97.6% | 94.2% and 97.3% | 112% and 121% | 91.9% and 95.3% | 98.3% and 97.4% | 113% and 99.6% | 117% and 105% | 99.4% |
| Cc1ccc(S(=O)(=O)n2ccnc2)cc1 | – | 90.7% | 107% | 89.9% | 93% | 75.3% | 96.5% | 120% | 138% | 104% |
| CC(=O)Oc1ccc(C(c2ccc(OC(C)=O)cc2)c2ccccn2)cc1 | – | 82.5% and 87.8% | 29.3% and 30.9% | 74.3% and 89.2% | 77.1% and 86.1% | 100% and 117% | 91.1% | 98.8% and 90.9% | 93.3% and 103% | – |
| O=C(O)C(Cc1ccc(OS(=O)(=O)Cc2ccccc2)cc1)NS(=O)(=O)Cc1ccccc1 (stereo not drawn) | – | 102% and 115% | 110% and 104% | 95.8% and 86.1% | 101% and 110% | 90.9% and 98.6% | 114% and 130% | 115% and 112% | 121% and 102% | – |
| CCNCc1ccccc1 | – | 111% | 104% | 86.7% | 100% | 101% | 97.4% | 121% | 103% | 110% |
| CS(=O)(=O)c1nsc(N)n1 | – | 108% | 101% | 91.4% | 101% | 103% | 97.4% | 106% | 103% | – |
| COc1ccc(/C=N/NC(N)=S)cc1 | – | 64.1% | 96.1% | 76.4% | 104% | 93.3% | 73.4% | 69.1% | 136% | 101% |
| Nc1nc(-c2ccccn2)cc(-c2cc(-c3ccccn3)nc(N)n2)n1 | – | 102% | 108% | 91.1% | 107% | 96.7% | 156% | 101% | 106% | – |
| COc1cc2c(cc1O)C(=O)CCCC2 | – | 81.6% | 111% | 90.4% | 110% | 73.3% | 116% | 97.7% | 83.9% | 96.9% |
| CC(CN(C)C)CN1c2ccccc2Sc2ccccc21 (stereo not drawn) | – | 83% and 104% and 73.8% | 65% and 85.2% and 80.5% | 51.7% and 77.9% and 71.7% | 82.6% and 76.6% and 81.6% | 62.3% and 69.6% | 108% and 95% and 82.6% | 82.1% and 85.3% and 77.6% | – | 76.1% and 92.2% and 85.9% |
